The values below come from the OligoGym collection.
Further: reference of the scale not given here.

One test concerns the target IFI44L. In words: pooled miR-30 sensor sort-seq; sequence = guide strand. The following applies: shRNA.
For TTTATGGACATTCATGACCCGG, the sensor-assay potency score (higher = more potent) is -1.2.
With TAGCATTTTATGGACATTCATG, the sensor-assay potency score (higher = more potent) was -1.18.
For the sequence TTATGGACATTCATGACCCGGC, the sensor-assay potency score (higher = more potent) was -0.0543.
The same measure, in the same setting: the same measure for TTTGTGAACTTGCTTCACTTTT: -0.819.
Same read-out and setting: next, TAATACTTCTTTGTGAACTTGC: 0.781; TTCTTTGTGAACTTGCTTCACT: 0.156.
Same read-out and setting: the same measure for TATGTCGTCTAGGTTATCCTTA: 0.221; for TTGAAGTGAAAACCATAGGGAA: -0.486; for TTTCGATAAACGACACACCAGT: -0.943.
In turn, TACTTCTTTGTGAACTTGCTTC had a sensor-assay potency score (higher = more potent) of 0.0933.
TTGTCTTGAAGAACCTCACTGC: the sensor-assay potency score (higher = more potent) was 0.709.

The target in another test is IFLTD1. Described as above. The following applies: shRNA.
As for TTGAGATATCTTTCTTAGGTTG, the sensor-assay potency score (higher = more potent) is -0.851.
Regarding TTGCTTTTCTAGTAGCTGGTTG, the sensor-assay potency score (higher = more potent) is -0.208.
As for TTGCTCTAAACTTGTCTTGTTC, the sensor-assay potency score (higher = more potent) was -0.614.
The same measure, in the same setting: the same measure for TTGTCCATTCACATTTTGCTGG: -0.587; for TAGACAGATAGTAACCAAGAGG: -1.22.
On the same count and under the same terms, next, TATAGTTACTCTACTAATCTGA: 0.529; TAATTTGAGATATCTTTCTTAG: -0.577.
Turning to TTGTTATACAATCAGGACTTGC, the sensor-assay potency score (higher = more potent) was -1.51.
Same read-out and setting: the same measure for TTGAATAATACTAACCATCTGC: 0.269; for TTTTCCACTCTGGAACAGCTAC: -0.846; for TCTTCTTTTTCTTAGACCCTGA: -0.319.
Same read-out and setting: next, TAAGTTTCTTTGAATCACCAAA: -0.981.
